39 sequences from the supplement of paper PMC6555819 can be followed below.

In one test the test system is PPARg:RXRa 270nM:90nM, anti-RXR (NR concentration 270 nM, RXRa partner concentration 90 nM). Kind of test: PBM binding z-score (relative to random genomic background probes); higher = stronger binding; sequences stand for … in GC…GCGATTGACAGCGTAGAATGAAGG
In short, it runs like this:
(§1)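 Custom Agilent 4×180K protein-binding microarrays carried double-stranded probes, each with a 34-nt variable region. These regions held direct-repeat seeds, single-nucleotide variants, half-site ablations and random human genomic background sequences. Ligand-free nuclear receptor dimers were incubated on the arrays for 1 h, antibodies against each partner (one per run) detected binding, and scanned fluorescence was regression-normalized. Binding z-scores take the random background probes as reference.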
For AGTCAAAGTTCATCCAGGTAACGTAAGATATGCT, the PBM binding z-score amounted to 6.44.

Sequence CTCGAAAGGTCGGTTGAGGTGAGTAGACGGATAA displayed a PBM binding z-score of 1.51.

For the sequence CCTTACGGGTCACGAGGTTATAGGACGACGAGCG, the PBM binding z-score was determined as 6.72.

The sequence ATCGAAAGGTCGACGAGGTGACTATACACCGTTT yielded a PBM binding z-score of 3.2.

In the case of AGAATGAGGTTACGAAAGATCAGGGAAACGCTTG, the PBM binding z-score amounted to 2.84.

On to TCTGCTAGGTTAACGATGGTCAGCTAATCTGCTA, for which the PBM binding z-score is 0.909.

With ATCGAAAGGTCGACGAGGTGAGTATTCACCGTTT, the PBM binding z-score was determined as 2.99.

In the case of ATATGTAGGTAAGCTGGGGTCATTCAGACTAGGC, the PBM binding z-score stood at 4.65.

For CATACAGGGTCAGCTAGCCCAGAGTAGGGACGGC, the PBM binding z-score was found to be 2.84.

In the case of ATCGAAAGATCGAGGTGAGTATAGAGAAAGGGAA, the PBM binding z-score came out at 0.362.

Consider TCTATTAGTTAAAGGGCAACCGACGAGTCCGTTT, for which the PBM binding z-score stood at 3.36.

Regarding CCTATTATTTGACCATAAGGGCAACCGAAGCTCG, the PBM binding z-score was 0.728.

Regarding AATACACGGTCATCGTAGGCCAGAGTACGCACAG, the PBM binding z-score was 0.51.

CGTCCAAGGGCAAAGGTCAGTGAAGAGATGACGG gave a PBM binding z-score of 7.1.

In the case of CCTTACGGGTCACAAGGTTATAGCACGACGAGCG, the PBM binding z-score was found to be 5.85.

Sequence GCGACTGGGGCATCAGCAGGTTCCCATAACTTAA registered a PBM binding z-score of 0.35.

In the case of AGAACGAGGGCACGCTGAGTTTATAGCAGAGTAG, the PBM binding z-score was determined as 1.98.

In turn, GATACAGGGTCAAGGCCAGATTACGCGTATTGAT yielded a PBM binding z-score of 5.29.

The sequence ATACCAAGGTGAACGTGAGGTCGTTGATACTAAC gave a PBM binding z-score of 1.87.

On to CCTGCTAGGTCTTGGTCAGCTAATCTACAGTATG, for which the PBM binding z-score is -0.599.

GCTTGTAGATCAAGGTTACGAAAGACTAAGCTAA had a PBM binding z-score of 1.64.

For the sequence CCTGCTAGGTCATGGTCAGCTACTCTACAGTATG, the PBM binding z-score amounted to 2.72.

As for TCGAGTAGGTTACCAATGGGGCAGTCAGCTTTCT, the PBM binding z-score is 1.04.

Sequence GGAACGAGGGAAAAGTTGATAGCATCTGTCGACG came in with a PBM binding z-score of 3.68.

As to ATATGTAGGTTATCGGGTCATTCCGTTTGCGCAT, the PBM binding z-score came out at 5.92.

The sequence AGAATGAGGTTCCCAAAGATCAGGGAAACGCTTG gave a PBM binding z-score of 0.0468.

Consider CCTACTGGGCCAAGGTCATTGATCAGTCAAAGCA, for which the PBM binding z-score was found to be 4.44.

ATCTCTAGGTAAAAAGTTCAGTGAAAGAGAGGAC had a PBM binding z-score of 3.72.

On to CCTTACGGGTCACTCCAGATTATAGCATCGGAGT, for which the PBM binding z-score is 3.43.

With AGTCAAAGTTCATCTAGGCAACGTAAGATATGCT, the PBM binding z-score was 6.11.

The sequence TAGCCTAGGTCAGTCAGGGGCCAGTATAGAAAGC gave a PBM binding z-score of 1.04.

Consider CCGACTGGGGCAGAAAGGTTACCACACCATCCGG, for which the PBM binding z-score worked out at 2.66.

As to ATATGTAGGTTACATCTGGGTCATTCAGGCTATG, the PBM binding z-score was 4.89.

The sequence TCAGACAGATGAAGGTAACTCAGGTACGCAGTCG registered a PBM binding z-score of 2.06.

The sequence CTCGAAAGGTCGGTTAAGGTGAGTATACGGATAA displayed a PBM binding z-score of 1.48.

For TCGAGTAGGTTAGGGGCATTCTGAATGGCGTCGA, the PBM binding z-score was determined as 2.02.

The sequence GATACAGGGTCAAGGCCGGAGTACGCGTATTGAT came in with a PBM binding z-score of 5.32.

Turning to GCTGCTAGGTCAACTGATGGTCAGTTAAAGCTCG, the PBM binding z-score was 3.25.

ACTAGCAGGCCAAGTTTGGGCCACTCAAACAAAG yielded a PBM binding z-score of -0.685.

Another test concerns PPARg:RXRa 30nM:10nM, anti-RXR (NR concentration 30 nM, RXRa partner concentration 10 nM). The test is described as above. In short, it runs like this:
as §1
AGTCAAAGTTCATCCAGGTAACGTAAGATATGCT: the PBM binding z-score turned out to be 3.61.

In the case of CTCGAAAGGTCGGTTGAGGTGAGTAGACGGATAA, the PBM binding z-score stood at 0.222.

Take CCTTACGGGTCACGAGGTTATAGGACGACGAGCG: the PBM binding z-score turned out to be 3.51.

ATCGAAAGGTCGACGAGGTGACTATACACCGTTT yielded a PBM binding z-score of 1.22.

Sequence AGAATGAGGTTACGAAAGATCAGGGAAACGCTTG returned a PBM binding z-score of 1.04.

The sequence TCTGCTAGGTTAACGATGGTCAGCTAATCTGCTA registered a PBM binding z-score of 1.45.

Take ATCGAAAGGTCGACGAGGTGAGTATTCACCGTTT: the PBM binding z-score was 1.55.

Sequence ATATGTAGGTAAGCTGGGGTCATTCAGACTAGGC yielded a PBM binding z-score of 2.

CATACAGGGTCAGCTAGCCCAGAGTAGGGACGGC displayed a PBM binding z-score of 0.528.

Take ATCGAAAGATCGAGGTGAGTATAGAGAAAGGGAA: the PBM binding z-score came to 0.533.

Take TCTATTAGTTAAAGGGCAACCGACGAGTCCGTTT: the PBM binding z-score was determined as 3.9.

Turning to CCTATTATTTGACCATAAGGGCAACCGAAGCTCG, the PBM binding z-score was found to be 0.155.

Sequence AATACACGGTCATCGTAGGCCAGAGTACGCACAG returned a PBM binding z-score of 0.35.

For CGTCCAAGGGCAAAGGTCAGTGAAGAGATGACGG, the PBM binding z-score stood at 5.37.

The sequence CCTTACGGGTCACAAGGTTATAGCACGACGAGCG had a PBM binding z-score of 2.52.

The sequence GCGACTGGGGCATCAGCAGGTTCCCATAACTTAA had a PBM binding z-score of -0.948.

Sequence AGAACGAGGGCACGCTGAGTTTATAGCAGAGTAG returned a PBM binding z-score of 0.505.

In the case of GATACAGGGTCAAGGCCAGATTACGCGTATTGAT, the PBM binding z-score was 2.36.

As for ATACCAAGGTGAACGTGAGGTCGTTGATACTAAC, the PBM binding z-score is 0.56.

Sequence CCTGCTAGGTCTTGGTCAGCTAATCTACAGTATG showed a PBM binding z-score of -0.683.

In turn, GCTTGTAGATCAAGGTTACGAAAGACTAAGCTAA returned a PBM binding z-score of 0.408.

CCTGCTAGGTCATGGTCAGCTACTCTACAGTATG: the PBM binding z-score stood at 0.637.

TCGAGTAGGTTACCAATGGGGCAGTCAGCTTTCT displayed a PBM binding z-score of 1.06.

Sequence GGAACGAGGGAAAAGTTGATAGCATCTGTCGACG returned a PBM binding z-score of 1.71.

ATATGTAGGTTATCGGGTCATTCCGTTTGCGCAT showed a PBM binding z-score of 3.37.

As to AGAATGAGGTTCCCAAAGATCAGGGAAACGCTTG, the PBM binding z-score was 0.142.

As to CCTACTGGGCCAAGGTCATTGATCAGTCAAAGCA, the PBM binding z-score came out at 1.5.

ATCTCTAGGTAAAAAGTTCAGTGAAAGAGAGGAC: the PBM binding z-score stood at 2.6.

Regarding CCTTACGGGTCACTCCAGATTATAGCATCGGAGT, the PBM binding z-score worked out at 0.931.

The sequence AGTCAAAGTTCATCTAGGCAACGTAAGATATGCT returned a PBM binding z-score of 3.4.

Consider TAGCCTAGGTCAGTCAGGGGCCAGTATAGAAAGC, for which the PBM binding z-score is -0.0718.

Consider CCGACTGGGGCAGAAAGGTTACCACACCATCCGG, for which the PBM binding z-score is 0.555.

The sequence ATATGTAGGTTACATCTGGGTCATTCAGGCTATG registered a PBM binding z-score of 2.26.

As to TCAGACAGATGAAGGTAACTCAGGTACGCAGTCG, the PBM binding z-score worked out at 4.27.

Consider CTCGAAAGGTCGGTTAAGGTGAGTATACGGATAA, for which the PBM binding z-score came out at 0.313.

With TCGAGTAGGTTAGGGGCATTCTGAATGGCGTCGA, the PBM binding z-score is 1.09.

In turn, GATACAGGGTCAAGGCCGGAGTACGCGTATTGAT registered a PBM binding z-score of 1.81.

The sequence GCTGCTAGGTCAACTGATGGTCAGTTAAAGCTCG yielded a PBM binding z-score of 0.658.

ACTAGCAGGCCAAGTTTGGGCCACTCAAACAAAG came in with a PBM binding z-score of -0.785.
